Assay results as given in PubChem BioAssay AID1209 (Sanford-Burnham Center for Chemical Genomics, 2008).
The whole screen tested about 190,000 compounds, of which about 810 (0.43%) were called active. This is one part of a sample in which actives are shown more often than they occur. Rule as the data show it: active = inhibition above about 50%; inactive = the rest.

molecular target: Mannose-6-phosphate isomerase (Homo sapiens) (UniProt P34949); assay: inhibitors of human PMI, primary screen, biochemical, fluorescence intensity, coupled assay (AID 1209); settings: purified PMI enzyme, at 20 µM, hits give high values;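 also: plate controls were DMSO vehicle for no effect and wells lacking substrate for full effect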
Sequence (P34949 whole entry, looked up): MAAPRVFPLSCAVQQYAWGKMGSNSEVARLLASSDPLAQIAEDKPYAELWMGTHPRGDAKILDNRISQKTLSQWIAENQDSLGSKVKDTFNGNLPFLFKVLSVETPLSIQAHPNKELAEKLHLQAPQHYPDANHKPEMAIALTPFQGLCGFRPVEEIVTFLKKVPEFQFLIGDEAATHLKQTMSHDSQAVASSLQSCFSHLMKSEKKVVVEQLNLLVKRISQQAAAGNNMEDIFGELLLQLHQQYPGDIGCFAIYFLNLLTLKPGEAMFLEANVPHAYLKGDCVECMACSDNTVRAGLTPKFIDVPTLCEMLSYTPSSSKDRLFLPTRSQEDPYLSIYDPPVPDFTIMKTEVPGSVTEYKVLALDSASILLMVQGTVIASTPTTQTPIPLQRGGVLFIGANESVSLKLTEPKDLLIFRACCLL

inhibition, inactive:
CCC(NC(C)C)C(O)c1ccc(O)c2[nH]c(=O)ccc12 (stereo not drawn) 4.3%, Cc1nc(NC(=O)c2ccccc2)sc1-c1csc(Nc2cccc(Cl)c2)n1 0.6%, Cc1nc(N2CCCCC2)c(C#N)c(C)c1[N+](=O)[O-] 1.3%, CCOC(=O)c1c(C)oc2c1c(CN1CCN(C(=O)OCC)CC1)c(O)c1ccccc12 25.1%, CCc1ccc(N2CCCn3c2nc2c3c(=O)n(CCN3CCOCC3)c(=O)n2C)cc1 -10.4%, Cc1c(C(=O)N2CCCCC2)sc(N)c1C#N 8.9%, Cc1cc(C)nc(SCc2nnc(SCC(=O)Nc3cc(C(F)(F)F)ccc3Cl)o2)n1 3%, Cc1ccc(C)c(C(=O)NC2CC(C)(C)NC(C)(C)C2)c1 2.7%, COc1ccc(-n2cnc3cc([N+](=O)[O-])ccc32)cc1 5.5%, Cc1ccc(NC(=O)NC(=O)CN2C(=O)NC3(CCCCCCC3)C2=O)c(C)c1 9.5%, O=c1/c(=C\c2cccnc2)sc2nc3ccccc3n12 7%, CC1(C)CC(=O)C(C2=NC(C)(C)Cc3ccccc32)=C(O)C1 -4%, Cc1nccn1CC(=O)N/N=C/c1cccc(O)c1 7.9%, CCOc1cc(C(=O)Nc2cccc(C(C)=O)c2)ccc1OCC(=O)N1CCCCC1 8.7%, Cn1cc(CNCc2cnc3ccccn23)c(-c2ccc(Oc3ccccc3)cc2)n1 4.9%, CCOC(=O)Cc1csc(NC(=O)c2c(O)c3ccccc3n(C)c2=O)n1 7.5%, COCc1[nH]nc2c1C(c1ccc(OC)cc1)C(C#N)=C(N)O2 (stereo not drawn) 21.3%, COC(=O)C(C)(C)ONC(=O)Nc1ccc(Br)cc1 17.3%, CCN1C(=O)/C(=C2\SC(=S)N(c3c(C)n(C)n(-c4ccccc4)c3=O)C2=O)c2ccccc21 14.5%, COc1ccc2c(c1)CC/C(=C/c1ccco1)C2=O 33.2%, CCN1C(=O)N(C)C2(c3ccccc3)N(C)C(=O)N(C)C12c1ccccc1 (stereo not drawn) 13.6%, COC(=O)c1cccc(NS(=O)(=O)c2ccc(NC(C)=O)cc2)c1C -4.2%, COC(=O)c1ccc(OC)cc1OCC(=O)N1CCN(c2ccc(F)cc2)CC1 13.1%, S=C(NCCN1CCOCC1)N/N=C/c1ccccc1 2%, O=S(=O)(Nc1cc(Sc2cccc3cccnc23)c(O)c2ccccc12)c1ccc(F)cc1 2.1%, COCc1cc(C)nc(N2CCNCC2)c1C#N -0.4%, CC(C)CCOc1ccc(C(=O)NCCC(=O)N2CCOCC2)cc1 8.3%, Cn1cccc1CC(=O)N/N=C/c1cccc2ccccc12 4.2%, Cc1c(NC(=O)c2ccc(C(C)(C)C)cc2)cccc1[N+](=O)[O-] 7.4%, COc1ccc(OC)c(-n2nnnc2SCC(=O)Nc2ccc3c(c2)OCCO3)c1 14.4%, O=C(c1ccco1)N1CCn2c1nc1ccccc12 -7.1%, NC(=S)N/N=C\c1c2ccccc2cc2ccccc12 -64.6%, CCOC(=O)c1ccc(CC(=O)c2ccc(O)cc2O)o1 -14.1%, N#Cc1ccc(NC(=S)NC(=O)CCc2ccc(S(=O)(=O)N3CCOCC3)cc2)cc1 8.9%, CCOCC(=O)Nc1nc2ccc(OCC)cc2s1 -3%, Cn1cnnc1SCc1nc(N)nc(Nc2ccccc2)n1 0.3%, CCOC(=O)c1nn(-c2ccccc2)c(=O)c2c(N)scc12 36.2%, CC(=O)N(Cc1ccc(Br)cc1)c1cccc(C)c1C 5.3%, Cn1c(-c2cccc(Br)c2)n[nH]c1=O -8.4%, CCS(=O)(=O)c1ccc2oc(Nc3ccc(C(C)(C)C)cc3)nc2c1 15.9%, O=C1CCC/C1=C/Nc1ccc2c(c1)OCO2 26.9%, CNC(=S)N(CCc1c(C)[nH]c2ccc(OC)cc12)Cc1cccnc1 16%, CCOC(=O)c1c(-c2cccs2)csc1NC(C)=O 7.1%, CC(=O)Oc1cccc(N2C(=O)c3ccc(C(=O)O)cc3C2=O)c1 -31.5%, Cc1nn(-c2cc(N3CCCCC3)ccc2N)c(=O)c2ccccc12 25.5%, COc1ccc(C(=O)Nc2c(Cl)cc(Cl)cc2C(=O)NCCN2CCOCC2)cc1 2.6%, COCCN1C(=O)Cc2c1nc(N)c1c(N)nc(N3CCN(c4ccc(F)cc4)CC3)c(C#N)c21 40.2%, COc1ccc2c(c1)Cc1sc(NC(=O)c3ccccc3)nc1-2 3.2%, CCOc1cc(Cl)c(NC(C)=O)cc1OCC -3%, CCCC(=O)C1=C(O)C(c2cccc(Oc3ccccc3)c2)CCC1=O (stereo not drawn) -21%, COc1ccc(Nc2nc(N)nc(CSC(=S)N3CCOCC3)n2)cc1 -8.7%, CC1=NN(c2ccccc2)C(=O)/C1=C/C=C/c1ccccc1 3.1%, CC1(C)Oc2cc(N)c([N+](=O)[O-])cc2O1 17.5%, Cn1c(COc2ccc([N+](=O)[O-])cc2)nnc1SCC(N)=O -9.7%, CC1CCCN(S(=O)(=O)c2ccccc2[N+](=O)[O-])C1 (stereo not drawn) 9.5%, c1ccc(Cc2nnc3sc(-c4cccs4)nn23)cc1 8.2%

inhibition, active:
CCN(CC)c1ccc(NC(=O)c2ccc(=O)[nH]c2)cc1S(=O)(=O)Nc1ccccc1OC 61.7%, Cc1cc(C)nc(N2CCCC(C(=O)Nc3nc4ccc(S(C)(=O)=O)cc4s3)C2)n1 (stereo not drawn) 51.4%, O=C(O)/C=C/C(=O)c1ccc2c(c1)NC(=O)CO2 64.4%, COc1cc(C(=S)N2CCN(c3cccc(Cl)c3)CC2)ccc1O 58.8%, CCCCn1c(Cc2ccccc2)nnc1SCC(=O)Nc1cc(C)on1 50.8%, COc1ccc2sc(C)[n+](C)c2c1 84.3%, CCOc1cc(/C=C2\C(=O)N(c3ccc(C(N)=O)cc3)N=C2C)ccc1OC(=O)c1cccs1 59.8%, CCOC(=O)c1ccc(CC(=O)c2ccc(O)c(O)c2O)o1 75%, O=C(Nc1cc(S(=O)(=O)N2CCOCC2)ccc1N1CCCC1)c1ccc2c(c1)S(=O)(=O)c1ccccc1C2=O 61%, O=C(CCN1CCN(c2ccccc2F)CC1)c1ccc(Br)cc1 59.8%, CCN1CCc2c(C#N)c(NCc3ccccc3)nc(NCCO)c2C1 52.6%, CC(=O)C1=C(c2ccccc2)NC(=O)NC1c1ccc(O)c(O)c1 (stereo not drawn) 61.3%
